DAX1 inh-1: DAX1 (NR0B1) inhibition, primary screen; 1.1% of 370,000 active; inhibition, % at 6.8 µM; HEK293T StAR-luciferase reporter, SF-1/DAX-1 repression relief;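 active = inhibition above the mean over all tested compounds plus 3 SD, cut at about 3.6% in these data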;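 note: 0% = DAX-1 cells with DMSO and 100% = cells lacking DAX-1 with DMSO; higher inhibition means more luminescence from relief of DAX-1 repression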
hgDAF12 agonist: hgDAF-12 agonism, primary luciferase screen | HEK293 GAL4-hgDAF12 UAS-luciferase reporter, agonist luminescence; normalized to butyrate control | activation, % at 6.8 µM | 1.8% of 370,000 active | AID 687014;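 active = activation above a cutoff set at the mean of all screened compounds plus 3 SD, cut at about 10% in these data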;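 note: 0% = DMSO wells and 100% = sodium butyrate wells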
ssDAF12 agonist: S. stercoralis DAF-12 activation, primary screen; 1% of 370,000 active; AID 652126; activation, % at 6.8 µM; HEK293 ssDAF-12/GRIP1 lit1-tk-luc reporter, luminescence; % of 3 µM dafachronic acid response;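 active = activation above the mean over all tested compounds plus 3 SD, cut at about 0.9% in these data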;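 note: 0% = DMSO-only wells and 100% = 3 µM delta7-dafachronic acid wells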
DAX1 inh-2: inhibits human nuclear receptor DAX1. HEK293 Gal4-DAX1 luciferase reporter, luminescence. P51843. inhibition, % at 6.75 µM. 0.99% of 340,000 active;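 active = inhibition above the mean over all tested compounds plus 3 SD, cut at about 4.2% in these data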;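 note: 0% = DAX1-transfected cells with DMSO and 100% = empty-vector control cells with DMSO; inhibition shows as a rise in luminescence from relieved DAX1 repression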
hcDAF-12 act: activators of H. contortus DAF-12 nuclear receptor; HEK293 hcDAF-12 lit1-tk-luc reporter, luminescence; 0% DMSO, 100% Δ7-dafachronic acid; activation, % at 6.8 µM; 1.4% of 370,000 active; AID 652067;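 active = activation above the mean of all tested compounds plus 3 SD, cut at about 5.5% in these data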;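 note: 100% = response to 3 µM Δ7-dafachronic acid high control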
LXR ag: counter-screen for hcDAF-12 agonists: agonists of human LXR-beta. shares compounds with hcDAF-12 act. AID 743027. activation, % at 6.8 µM. 3,400 tested, under 10 active. HEK293 Gal4-LXR tk-luc reporter, luminescence, 24 h; normalized: DMSO 0%, positive control 100%;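 active = mean percent activation of the reporter above a cutoff set as the average over tested compounds plus their standard deviation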
Target sequence (P55055 whole entry, looked up, the tested form may be a part): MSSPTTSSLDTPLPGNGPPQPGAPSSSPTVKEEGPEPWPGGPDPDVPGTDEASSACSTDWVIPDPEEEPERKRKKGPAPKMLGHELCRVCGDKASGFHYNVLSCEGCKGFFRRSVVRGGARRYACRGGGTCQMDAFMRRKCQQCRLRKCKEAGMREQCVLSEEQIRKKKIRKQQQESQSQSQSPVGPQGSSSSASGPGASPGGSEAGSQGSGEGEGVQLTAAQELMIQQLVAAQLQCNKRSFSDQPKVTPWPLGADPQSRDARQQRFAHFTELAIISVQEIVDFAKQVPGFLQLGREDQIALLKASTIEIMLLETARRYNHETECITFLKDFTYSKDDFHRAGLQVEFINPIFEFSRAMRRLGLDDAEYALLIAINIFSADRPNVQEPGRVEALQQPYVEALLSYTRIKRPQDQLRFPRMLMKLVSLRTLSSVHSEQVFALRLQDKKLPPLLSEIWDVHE
hcDAF12 ag: confirmation of H. contortus DAF-12 agonists. 61% of 3,400 active. activation, % at 6.8 µM. HEK293 hcDAF-12 lit1-tk-luc reporter, luminescence; % of Δ7-dafachronic acid response. AID 743032. shares compounds with hcDAF-12 act;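 active = mean activation across triplicate tests above the threshold derived from the earlier primary screen, cut at about 5.5% in these data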;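 note: 0% = DMSO only wells and 100% = 3 µM Δ7-dafachronic acid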
hgDAF12 conf: hgDAF-12 agonism, confirmation assay; shares compounds with hgDAF12 agonist; 80% of 3,300 active; AID 743050; activation, % at 6.8 µM; HEK293 GAL4-hgDAF12 luciferase reporter, agonist mode; percent of butyrate response;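 active = mean activation over triplicate wells above the hit cutoff derived from the earlier primary screen, cut at about 11% in these data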;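 note: 0% = DMSO low control and 100% = 2 mM sodium butyrate high control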
LXRb DAF12 ctr: counter-screen for DAF-12 agonists: agonists of human LXR-beta. HEK293 Gal4-LXR luciferase reporter, 24 h. shares compounds with hgDAF12 agonist. activation, % at 6.8 µM. 3,300 tested, under 10 active. AID 743051;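 active = mean activation of the triplicate above a set limit carried over from the primary screen, none filed active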
* hit, by the source's call; · = no result shown. Only some compounds are listed: those with a hit (about 4.1% of all), similar ones and a draw of the others.

SMILES | DAX1 inh-1 | hgDAF12 agonist | ssDAF12 agonist | DAX1 inh-2 | hcDAF-12 act | LXR ag | hcDAF12 ag | hgDAF12 conf | LXRb DAF12 ctr
O=C(CNC(=O)c1ccccc1F)c1ccccc1 | 2 | 17* | 1.1* | 2 | 7.0* | 1 | 5 | 14* | 1
Cn1/c(=N/N=C/c2ccccn2)sc2ccccc21 | 3 | 23* | 1 | · | 8.2* | 1 | 7.1* | 18* | 1
Cc1cc(-c2csc(Nc3ccccn3)n2)ccc1F | 2 | 17* | 1.7* | 4 | 15* | 2 | 12* | 19* | 1
COc1ccc(N2C(=O)C3CCCN3C2c2ccc(C)cc2)cc1 (stereo unspecified) | 1 | 3 | -1 | 3 | 0 | · | · | · | ·
Nc1ccccc1C(=O)N/N=C1\C2CN3CCN(C2)CC1(c1ccccc1)C3 | 3 | 14* | 0 | 5.0* | 12* | 0 | 0 | 2 | 0
CC(Oc1ccc(Cl)cc1Cl)C(=O)NNC(=O)c1cccnc1 (stereo unspecified) | 2 | 0 | -1 | 0 | -2 | · | · | · | ·
Cc1cc(Br)cn2c(Cc3ccccc3)c(-c3cccc(Cl)c3)nc12 | -1 | 3 | 0 | · | 7.0* | 0 | 2 | · | ·
CC(C)(C)c1ccc(-c2nnc(N)o2)cc1 | 1 | 7 | -2 | 3 | 1 | · | · | · | ·
COc1ccc(/C=N/NC(=O)c2nnn(-c3nonc3N)c2C)cc1OC | -1 | -1 | -1 | 2 | -1 | · | · | · | ·
c1ccc(-c2nc(NCC3CC3)nc3ccsc23)cc1 | -1 | -1 | -1 | · | -2 | · | · | · | ·
COC1=NC(=C(c2ccccc2)c2ccccc2)OC1=O | 0 | -1 | -1 | -1 | -1 | · | · | · | ·
C=CCn1c(C)cc(C(=O)CN2NS(=O)(=O)c3ccccc3C2=O)c1C | 3 | 15* | 1.8* | 5.4* | 8.8* | 0 | 5.8* | 5 | 0
CC(C)COc1ccc(-c2cc(C(=O)NN)[nH]n2)cc1 | 4.0* | 20* | 2.2* | 0 | 13* | 0 | 3 | 6 | 0
COC(=O)C[C@@H]1CC[C@@H]2[C@@H](COc3ccc(NC(C)=O)cc3C(=O)N2C)O1 | 0 | 5 | -1 | · | 1 | · | · | · | ·
Cc1ccc(NC(=O)c2ccc(Cl)nc2)cc1 | 2 | 14* | 1.4* | 4 | 8.7* | 0 | 8.2* | 9 | 0
Oc1ccc(/C=N/Nc2cccc(Cl)n2)c(O)c1 | 2 | 14* | 2.2* | 6.3* | 10* | 1 | 2 | 19* | 1
Cn1cc(/C=C/C(=O)c2ccccc2)c2ccccc21 | 2 | 14* | 1.4* | -1 | 12* | 2 | 13* | 22* | 1
CC(=O)Nc1cccc(-c2csc(Nc3ccc(C)cn3)n2)c1 | 5.5* | 17* | 1 | 0 | 13* | 2 | 8.3* | 21* | 1
NC(c1csc(Nc2cc(Oc3ccccc3)ncn2)n1)c1ccccc1Cl (stereo unspecified) | -4 | 3 | -2 | · | -1 | · | · | · | ·
N#CCSc1nnc(-c2ccc3c(c2)OCO3)o1 | 1 | 0 | -1 | 0 | -2 | · | · | · | ·
Cc1ccc(NC(=O)COc2ccc(CCO)cc2-n2nc3ccccc3n2)cc1C | -2 | -3 | -2 | -2 | -4 | · | · | · | ·
CC(C)c1ccccc1NC(=O)Nc1nnc([C@@H]2C[C@H](O)[C@@H](CO)O2)s1 | 0 | 3 | 0 | · | 0 | · | · | · | ·
O=C(O)CSc1nc2ccccc2[nH]1 | 1 | 0 | -1 | -1 | 0 | · | · | · | ·
O=C(Nc1cccc(F)c1)/C(=C\c1ccco1)NC(=O)c1cccs1 | 1 | 2 | -1 | 2 | 0 | · | · | · | ·
